ChEMBL document CHEMBL4513216, “Probing the Open Global Health Chemical Diversity Library for Multistage-Active Starting Points for Next-Generation Antimalarials” (ACS Infect Dis, 2020)
The campaign covered roughly 68,000 compounds. About 2,700 (4%) showed an effect of 50% or more. The sample holds strong results, similar compounds and a random draw of the others, so the mix is not that of the screen.

What follows are compounds tested on Plasmodium berghei (assay: Screen against P. berghei liver stage (PbLuc), transformed with Luciferase, at 2uM). Details: tested at 2 uM.
Type: functional, HepG2

Structure (SMILES)	INHIBITION [%]
N#Cc1ccc(CNc2ncc(C#N)cc2Cl)cc1	51.88
CCC(=O)N1C[C@@H]2CCN(c3cnccn3)C[C@@H]2C1	40.28
O=C([C@@H]1Cc2[nH]cnc2CN1C(=O)NC1CCCCC1)N1CCCC1	17.77
CC(C)(CO)Nc1cc(-c2cn[nH]c2)ncn1	6.03
COCc1ccccc1C(=O)N1CCCC1Cn1nc(C)cc1C (stereo unspecified)	-63.06
Cc1cccc(CN2CCC3(CCCN(C(=O)N(C)C)C3)C2=O)n1 (stereo unspecified)	51.81
CN(C)C(=O)NCc1cc2n(n1)CCCN(CC1[C@H]3CNC[C@@H]13)C2 (stereo partly specified)	14.46
COCC(C)NC(=O)CCCn1cnc2ccccc2c1=O (stereo unspecified)	51.36
Cc1cnc(N2C[C@H]3CN(Cc4csc(C)n4)C(=O)[C@H]3C2)nc1	22.18
COc1ccc(F)cc1C(=O)N1CCC2(CCC(=O)N(C(C)C)C2)CC1	23.76
COCc1nc(C(=O)N2CCCC(n3ccnc3C(C)C)C2)cs1 (stereo unspecified)	52.52
Cc1cc(C)n(C2CCCN(C(=O)Cc3cn4ccsc4n3)C2)n1 (stereo unspecified)	20.57
CC(C)(C)CN1CCC(c2nnc(Cn3ccnc3)n2C2CC2)CC1	-13.72
O=C1N(CCCc2ccccc2)CCCC12CCN(C(CO)CO)C2 (stereo unspecified)	7.13
Cc1nc(N2CCOCC2)nc2c1CCN(C(=O)C1(C#N)CC1)CC2	-24.04
O=C(C1CCCC1)N1C[C@@H]2CCN(c3cnccn3)C[C@@H]2C1	28.75
Cc1nccn1CC1CCCN1S(=O)(=O)Cc1ccccc1 (stereo unspecified)	0.26
COc1ccnc(NC2CCN(CC(=O)Nc3ccccc3)CC2)n1	-37.65
CN(C)c1ccc(C(CNS(=O)(=O)c2cccs2)N2CCCC2)cc1 (stereo unspecified)	14.19
CC1CCN(CCCNC(=O)C2CCCCC2)CC1	1.41
Cc1nnsc1CN1C[C@@H]2CC[C@H]1CN(Cc1ccccn1)C2	-17.17
CC(C)N1[C@H](CN2CCCC2)C[C@@H]2CN(Cc3ccoc3)CC[C@@H]21	1.92
Cc1nc(C)n(C2CCCN(C(=O)c3csc(C)n3)C2)n1 (stereo unspecified)	-47.87
CO[C@H]1CCN(C(=O)c2cc(C)on2)[C@H]1Cc1ccncc1	-11.88
CN(Cc1ccc2c(c1)OCO2)C(=O)C1CC(c2cccc(F)c2)=NO1 (stereo unspecified)	53.68
O=C(Nc1cc(F)ccc1OCC1CCCO1)c1ccoc1 (stereo unspecified)	-27.04

Structure (SMILES)	INHIBITION [%]
Cc1nn(-c2ccccc2)c(C)c1CC(=O)NC1CC(=O)N(C)C1 (stereo unspecified)	59.03
COc1ncccc1NC(=O)N(Cc1ccco1)C1CC1	20.93
CC(Cn1cccn1)NCc1csc2c1CCCC2 (stereo unspecified)	49.88
Cc1cc(=O)n2ncnc2n1CC(O)c1cc(Cl)ccc1Cl (stereo unspecified)	50.59
Cc1nsc(N2CCCN(C(=O)c3ccc4[nH]ccc4c3)CC2)n1	24.36
CN(Cc1nc2ccccc2[nH]1)C(=O)CN(C)c1ccc(Cl)cn1	60.71
O=C([C@@H]1COC[C@H]2CN(C3CCOCC3)C[C@H]21)N1CCCO1	35.15
CN1CCN(C(=O)CCc2cc(Br)cs2)CC1	72.05
O=C(NC1CC1)c1cc(Cl)ccc1-n1cnnn1	-14
Cc1ccc(C(=O)N2CCC3(CCC(=O)N(CC(C)O)C3)CC2)c(O)c1 (stereo unspecified)	-0.85
CC(CC(=O)NCCNS(C)(=O)=O)C1CCCCC1 (stereo unspecified)	-13.76
Cc1cccc(CN2C(=O)C[C@H]3[C@@H]2CCN3Cc2nccs2)n1	31.5
Cc1nc(CN2CCCC(NCc3cccc4ccccc34)C2)no1 (stereo unspecified)	29.54
COCCN(C)C(=O)c1nc2c(s1)CCCN2C	32.04
Cc1nnc(N2CCC(CN(C)C(C)C)CC2)c(C#N)c1C	2.1
CC1COCCN1Cc1nc(-c2ccc(Br)s2)no1 (stereo unspecified)	17.31
Nc1nc(CN2CCN(c3nccs3)CC2)cs1	-4.26
CCC(=O)N1CCC2(C=C(C(=O)N(C)C)c3ccccc32)CC1	-19.05
Cn1cc(-c2csc(N3CCOCC3)n2)cn1	13.35
Cc1nc(C2CCCN(C(=O)c3cnn(C4CCCCC4)c3)C2)no1 (stereo unspecified)	-31.72
O=C([C@@H]1CCO[C@@H]2CCN(CC3CCOCC3)C[C@H]21)N1CCCO1	-3.19
Cc1ccc(C)c(C(=O)Nc2ccc(OC3CCN(C)CC3)cc2)c1	29.71
CC(C)c1ncncc1C(=O)N1CCN(Cc2ccsc2)CC1	58.05
Cn1cc(CN2CCc3ccc(=O)n(CC4CC4)c3CC2)cn1	23.68
COc1ccccc1C1=NOC(CC2(C(=O)NCCO)CCOCC2)C1 (stereo unspecified)	-39.01
CC(C)c1nccn1C1CCCN(C(=O)c2ccc3c(c2)OCO3)C1 (stereo unspecified)	4.5

Structure (SMILES)	INHIBITION [%]
Nc1ncnc2nc(C3CCN(C(=O)Cc4ccccc4)C3)ccc12 (stereo unspecified)	-7.22
O=C(CCn1cccc1)NCc1ccc(CN2CCCCCC2)o1	56.24
CCn1nc(CC(C)C)cc1C(=O)NCc1c(C)cc(C)nc1OC	39.16
CCn1c(N)nc2cc(C(=O)N3CCCN(C)CC3)cnc21	63.1
O=C(NCc1ccon1)c1c(F)cc(Br)cc1F	1.04
COc1cc(N2CCC3(CCCN(C(=O)c4cnccn4)C3)C2)ncn1 (stereo unspecified)	-42.01
Cc1nc(N2CCN(C(=O)c3ccncc3)CC2)c2c(n1)c(C)nn2C	4.87
Cc1cc(C)cc(OCCN2CCn3c(C)nnc3C2)c1	20.41
Cc1cc(C)cc(C(C)NCc2nnc(C)s2)c1 (stereo unspecified)	38.67
CNC(=O)N1CC[C@@H]2CN(Cc3cccnc3)S(=O)(=O)[C@@H]2CC1	-23.02
Cc1ccc2c(c1)Oc1ncccc1C(=O)N2	9.43
N[C@H]1c2ccccc2C[C@@H]1NC(=O)C1CCN(Cc2ccco2)CC1	22.88
Cc1ccc(C(=O)N2CCn3cc(CN(C)Cc4ccco4)nc3C2)o1	-40.76
Clc1cnccc1N1CCC(OC2CCOCC2)CC1	-76.37
Cn1nc(C2CCNCC2)c2c(C(=O)NC3CC3)cc(C3CC3)nc21	40.28
CCC[C@@H]1CN(c2ncnc3sccc23)C[C@H]1C(=O)O	51.48
COCCN(Cc1cccs1)C(=O)c1ccc(=O)n(C)c1	29.13
CCCc1n[nH]c(C2CN(CCCS(C)(=O)=O)CCO2)n1 (stereo unspecified)	2.1
CNC(=O)N1CCC2(COCc3c(C)nc(NCc4ccco4)nc32)C1 (stereo unspecified)	16.91
Cn1ccnc1CN(Cc1cccnc1)CC1CCCO1 (stereo unspecified)	41.82
COc1c(CNC2CCc3ccccc32)c(C(C)C)nn1C (stereo unspecified)	24.65
Cn1cc(CN2CC[C@H]3O[C@@H](C(=O)NC4CC4)CC[C@H]32)cn1	-43.66
c1cnn(CC2CN(Cc3noc(C4CC4)n3)CCO2)c1 (stereo unspecified)	-28.51
CCc1ccccc1CN1CC[C@@H](NC(=O)c2cccnc2)[C@H](O)C1	-44.59
CC(C)c1nc2c(n1C)CCN(CC(=O)Nc1ccncc1)C2	-14.17
O=C(N1CCCC(n2cncn2)C1)C1(c2ccc(Cl)cc2)CCC1 (stereo unspecified)	45.83

Structure (SMILES)	INHIBITION [%]
CC(C)(C)CC(=O)N1CC[C@H]2CC(=O)N(CCc3c[nH]cn3)CC[C@H]2C1	17.31
CC(C)c1ocnc1C(=O)N1CCCC(c2ccn[nH]2)C1 (stereo unspecified)	70.81
O=C(c1ccc2[nH]c(=O)[nH]c2c1)N1CCC(Nc2cccnn2)CC1	53.45
Cc1nnc(CN2CCC(Oc3ccc(F)cc3)CC2)o1	-4.89
C=C(C)Cn1nc(C)c(CN2CCN(C3CCCCC3)C(=O)C2)c1C	-17.01
CCOC(=O)[C@]12CCCN(Cc3cccs3)C[C@H]1CN(C(C)C)C2	-10.41
CCS(=O)(=O)N1CC[C@@H]2[C@H](CC1)N(CC(C)C)CCS2(=O)=O	40.5
COC(=O)Cn1ccc(NS(=O)(=O)c2ccc3c(c2)CCC3)n1	53.98
CC(NC(=O)CCn1cccn1)c1cccs1 (stereo unspecified)	-38.35
Cc1nc(C)c(C(C)NCc2c(C)nn(C)c2N(C)C)s1 (stereo unspecified)	-30.49
COc1ccc(F)c(F)c1CN1CCC2(CC1)[C@H](O)C[C@@H]2OCCN	57.75
Fc1cccc(CN2CCC(c3n[nH]c4ncccc34)CC2)c1F	12.36
Cc1ccccc1C(C(=O)N(C)CCc1cn[nH]c1)N(C)C (stereo unspecified)	-102.03
COc1ccc(CNCc2cn(C)nc2C)cc1	51.32
CO[C@@H]1CO[C@@]2(CCCN(Cc3nc(C)cs3)C2)C1	-61.54
Cc1ccc(S(=O)(=O)NC(=O)CCc2ccccc2)cc1N(C)C	0.01
COc1ccc(C2CN(c3cc(C)ncn3)CCN2C(C)=O)cc1 (stereo unspecified)	-28.43
O=C([C@@H]1C[C@@H]2CCN(C3CCOCC3)C[C@@H]2O1)N1CCCC1	65.26
Cc1ccc(C(CCNCCN(C)C)C2CCOC(C)(C)C2)cc1 (stereo unspecified)	26.52
c1ccc(Cn2ccnc2CN2CCOC(Cn3cccn3)C2)cc1 (stereo unspecified)	11.1
Cc1nn(C)c(C)c1C1CCCN1CC(=O)NCc1ccccn1 (stereo unspecified)	-29.54
Nc1cc(N2CCC(c3cc(Cc4ccccc4)n[nH]3)CC2)ccn1	60.35
CC(C)(O)CN1CCN(C(=O)c2cccn2Cc2ccccc2)CC1	-36.56
